Tgondii IFNg – T. gondii growth inhibition with IFN-gamma, primary screen, cell-based; Toxoplasma gondii growth in IFN-gamma-treated host cells; hits give low values; activity change, negative = inhibition, % (test concentration not listed); hit rate 3.8% among 69,000; AID 1259416, 2018; in the data active = activity change below about -70%, passing the limit was not always enough;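 also: host cells are HeLa cells infected with Toxoplasma gondii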
Numbers without * were called inactive; i = inactive; ! = repeats disagree. The full list was thinned out, with hits kept by preference.

SMILES	Tgondii IFNg
COC(=O)CC(=O)CCc1c(C)noc1C	-51
CC(=O)CC1N(Cc2ccccc2)C(=O)C2N(c3ccc(C)c(C)c3)C(=O)C3CC(=O)OC312 (stereo unspecified)	123
O=C(NCCc1c[nH]c2ccccc12)c1cccnc1	40
C=CCN(Cc1ccccc1OC)C(=O)C(C)c1ccccc1 (stereo unspecified)	-16
O=C(NC12CC3CC(CC(C3)C1)C2)c1cccnc1	6
CC(=O)N[C@@H]1C[C@H](CC(C)C)O[C@H](c2coc3ccc(Cl)cc3c2=O)C1	-15
Cc1cc(C(=O)N2CCC(C(NC(=O)C(C)(C)C)c3nccs3)CC2)on1 (stereo unspecified)	3
Cc1nsc(NC(=O)NC2CCN(Cc3cccnc3)CC2)n1	-64
CN(Cc1cnc(-c2ccccn2)nc1)Cc1cccc2ncccc12	0
N#Cc1cccc(-c2ccc(C3[C@@H]4CN(C(=O)c5ccc6c(c5)OCO6)C[C@H]3N4)cc2)c1 (stereo partly specified)	-75*!
Fc1ccc(C2Nc3ccc4ccccc4c3C3=C2CCCC3)cc1 (stereo unspecified)	-105*
CCS(=O)(=O)N1CCC2(CC1)OC(=O)C(C)=C2C(=O)N1CCN(c2cccc(OC)c2)CC1	35
CSc1ccc(CNC(=O)c2c(C)noc2C)s1	-33
O=c1ccc2cc(S(=O)(=O)N3CCCC3)ccc2[nH]1	i
COc1cccc(C#Cc2ccc3c(c2)O[C@H](CN(C)C(=O)CN2CCOCC2)[C@H](C)CN([C@H](C)CO)S3(=O)=O)c1	6
O=C(Cn1ncc2c(N3CCN(c4ccccc4)CC3)ncnc21)Nc1cccc(Cl)c1	31
Cc1cc(-c2nnc(SCC(=O)Nc3ccc(C(C)C)cc3)n2C)no1	-19
O=C(Cn1ncc2c(N3CCN(c4ccccn4)CC3)ncnc21)Nc1cccc(Br)c1	-99*
O=C(CC1CC2CCC1C2)Nc1ccc(NC(=O)c2ccccn2)cc1 (stereo unspecified)	99
CC1CCN(S(=O)(=O)c2ccc3c(c2)CCC(=O)N3CC(=O)Nc2ccc(F)cc2)CC1	-24
CO[C@H]1CC[C@@H]2[C@H]1OCCN2C(=O)N(C)C	-22
COc1cc(CN(Cc2ccccc2)CC2CCCO2)cc(OC)c1OC (stereo unspecified)	1
c1ccc(CN2CCc3nc(N4CCCC4)nc(N4CCn5cnnc5C4)c3C2)cc1	-34
C[C@@H]1CN([C@@H](C)CO)S(=O)(=O)c2ccc(-c3ccc(F)cc3)cc2O[C@@H]1CN(C)Cc1ccccc1C(=O)O	214
O=C(Cc1ccc(F)cc1)N1CC(C(=O)N2CCCC2)C2(CCOCC2)C1 (stereo unspecified)	9
SMILES	Tgondii IFNg
C=CCOC1C2CCC1N(S(=O)(=O)c1cccs1)C2 (stereo unspecified)	39
O=C(CSc1nnc(-c2cnccn2)s1)Nc1ccccc1	158
CC(=O)Nc1ccc(NC(=O)Cn2c(=O)ccc3cc(S(=O)(=O)N4CCC(C)CC4)ccc32)cc1	63
Cc1c2oc3c(C)ccc(C(=O)OC(C)C4NC(=O)C(C(C)C)N(C)C(=O)CN(C)C(=O)C5CCCN5C(=O)C(C(C)C)NC4=O)c3nc-2c(C(=O)OC(C)C2NC(=O)C(C(C)C)N(C)C(=O)CN(C)C(=O)C3CCCN3C(=O)C(C(C)C)NC2=O)c(N)c1=O (stereo unspecified)	-83*
CCN1CCN(CCNC(=O)c2csc(-c3ccc(N4CCCC4)nc3)n2)CC1	-81*
O=C(c1ccccc1)N1CCC2(COCc3cnc(NCc4ccco4)nc32)C1 (stereo unspecified)	-5
O=C1CC(c2ccccc2)=NN1c1ccccc1	-39
CC(=O)NCCn1ccnc1-c1cccc(C(C)N(C)C)c1 (stereo unspecified)	8
CC(C)(C)c1ccc(-c2noc(CCOc3ccc(F)cc3)n2)cc1	34
C=CCC(O)(CC=C)C(N)CCSC (stereo unspecified)	-15
CC(C)(C)c1cc(C(F)(F)F)nc(SCCCNC(=O)CCc2ccccc2)n1	-74*
CCOC(=O)c1nc(Nc2ccc(OC)c(Cl)c2)c2ccccc2n1	-77*
O=C1OCCCN1CCn1ccnc1-c1cnc(N2CCCC2)s1	-5
CCOC(=O)c1nc(NCCCN2CCN(c3ccc(F)cc3)CC2)c2ccccc2n1	-26
CCCN1C(=O)CCc2cc(NC(=O)c3ccc(F)c(Cl)c3)ccc21	-82*
CCCc1c(C(=O)Nc2ccc3ccccc3n2)cnn1-c1ccccc1	-37
COCCN1C(=O)CCc2cc(NC(=O)Cc3ccccc3Cl)ccc21	5
COc1ccc(-c2nc(CN3CCN(Cc4cc(=O)oc5cc(C)ccc45)CC3)c(C)o2)cc1OC	-28
C=CCn1c(-c2c(-c3ccccc3)ncn2CCc2cnc[nH]2)nc2ccccc21	-3
Cc1ncc(NC(=O)c2ccc(CN3CCN(C)CC3)c(C(F)(F)F)c2)cc1Nc1nccc(-c2cccnc2)n1	-23
CCCCCCSc1ncc(C#N)c(N)n1	-5
COc1cc2sc(NC(=O)C(C)(C)n3cncn3)nc2cc1Cl	17
c1cncc(COCC2CNCc3nccn3C2)c1 (stereo unspecified)	-82*
CN(C)S(=O)(=O)N1CC[C@@H](OCC2CC2)[C@@H](Cc2ccccc2)C1	-12
CN(Cc1nccn1C)c1nccc(CCC(F)(F)F)n1	0
SMILES	Tgondii IFNg
O=C1N(c2ccccc2)C[C@@H]2C[C@@H](c3cccn3-c3cccnc3)N3CCC[C@@]123	2
CS(=O)(=O)N1CCN(C2CCOCC2)CC(C(=O)O)C1 (stereo unspecified)	-100*
COc1cc(C(=O)Nc2ccc(-c3nc(-c4ccc(C)cc4C)co3)cc2)cc(OC)c1OC	0
Cn1nc(-c2cccs2)cc1C(=O)O	-2
O=C(c1cc2cccnc2n(Cc2ccc(F)cc2)c1=O)N1CCN(c2ccc(F)cc2)CC1	-95*
Cc1ccc(S(=O)(=O)N2CCC3(CC2)Nc2ccc(C)c(C)c2-n2cccc23)c(C)c1	30
Cc1nn(S(=O)(=O)c2ccccc2)c(C)c1Cc1csc2ccc(Cl)cc12	-89*
COc1cccc(CN(C(=O)c2cc(NC(C)=O)ccc2Cl)C2CC2)c1	-5
Nc1ncnc2c1ncn2C1OC(COP(=O)(O)O)C(O)C1O (stereo unspecified) (tested in a mixture with another compound)	18
CC(=O)Nc1ccc2c(c1)CCC(=O)N2CC(C)C	17
Cc1n[nH]c(=O)n1-c1cccc(C(=O)O)c1	57
COc1ccc(N2CCCN(CC3CCN(C(=O)c4cn(C)nc4C)CC3)CC2)cc1	6
CC(=O)N1CCC(C(=O)NCc2ccccc2)(N(C(=O)c2ccc(C)cc2)C2CCCC2)CC1	-37
Cc1nc(N2CCCC2)nc(N2CCOCC(CN(C)C)C2)c1C (stereo unspecified)	10
N#C/C(=C/c1ccc(O)c(O)c1)C(=O)NCc1ccccc1	-3
c1ccc(-c2nnn3c2COC(CNCc2ccsc2)C3)cc1 (stereo unspecified)	-48
CCc1csc(CNC2CCC3(CCNCC3)CC2)n1	-76*
COc1cccc(-c2nc3c(s2)CN(S(=O)(=O)c2cc(C)cc(C)c2)CC3)c1	-85*
Cc1ccc(-c2coc(-c3ccc(NC(=O)Nc4cccc(Cl)c4)cc3)n2)cc1	78
COc1ccc2oc(C(=O)N3CCC(Oc4ccc(F)cc4)CC3)cc2c1	0
Nc1ccccc1Nc1nc2ccccc2[nH]1	-17
Cc1nc(-c2ccccc2F)sc1C(=O)Nc1cnn(Cc2cccc(F)c2)c1	-89*
COc1ccc2c3c(n(C)c2c1)[C@@H](CO)N(C(=O)CN(C)C)CC31CN(Cc2nccs2)C1	-109*
Fc1ccc(-c2cnc3n2CCNC32CCN(C3CCCC3)CC2)cc1	7
O=C(Nc1nc(C23CC4CC(CC(C4)C2)C3)cs1)c1ccccc1	-107*
Cc1cccc(NC(=O)Cn2ncc3c(N4CCN(c5ccccn5)CC4)ncnc32)c1	88
CC(C)C(=O)N1CCC[C@]2(C(=O)NCC3CC3)CN(Cc3cnn(C)c3)C[C@H]2C1	-26
O=C(C1CN(S(=O)(=O)c2ccccc2)CC12CCOCC2)N1CCCC1 (stereo unspecified)	-1
COc1c(-c2ccc3cc(NS(C)(=O)=O)ccc3c2)cc(-n2ccc(=O)[nH]c2=O)cc1C(C)(C)C	-29
COc1cc(NC(=O)Nc2ccc(Cl)cc2)c(-n2c(C)ccc2C)cc1OC	166

Screening results from PubChem BioAssay.
